Measurements taken from the supplement of paper PMC3334620.
In all, about 33,000 sequences were measured (“E-score (-0.5 to 0.5)”: median about -0.013, highest 2% from about 0.3 on). The sample as a whole holds a higher share of the highest values than the screen did.

biological target: T1, Msn1 (UniProt P22148); assay: PBM E-score (8-mer binding enrichment) (E-score (-0.5 to 0.5)); higher = stronger / more preferred TF binding; settings: protein concentration: 200 nM; construct: GST-full length
T1 sequence: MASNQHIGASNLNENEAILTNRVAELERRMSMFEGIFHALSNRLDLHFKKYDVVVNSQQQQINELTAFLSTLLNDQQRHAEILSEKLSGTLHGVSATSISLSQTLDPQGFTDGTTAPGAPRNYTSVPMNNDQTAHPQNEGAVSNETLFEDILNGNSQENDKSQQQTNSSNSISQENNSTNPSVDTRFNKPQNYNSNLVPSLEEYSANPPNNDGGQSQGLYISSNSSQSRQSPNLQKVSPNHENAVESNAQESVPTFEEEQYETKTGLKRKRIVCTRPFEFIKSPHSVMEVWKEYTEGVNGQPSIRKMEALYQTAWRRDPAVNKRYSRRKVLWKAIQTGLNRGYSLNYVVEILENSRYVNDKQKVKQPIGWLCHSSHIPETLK
Protocol: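 Universal 'all 10-mer' protein binding microarrays (Agilent AMADID 015681) probed with GST-tagged S. cerevisiae TFs (full-length or DBD) made by in vitro transcription/translation (PURExpress), about 100-200 nM. Bound TF was detected with fluorescent anti-GST. Each ungapped 8-mer (which stands for itself and its reverse complement) is scored by the PBM enrichment score (E-score), a modified Wilcoxon-Mann-Whitney statistic from -0.5 to +0.5, computed with the Universal PBM Analysis Suite. Scale: above 0.35 generally sequence-specific binding.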

Going from CAGACAAC to GATGGAGC, the “PBM E-score” value falls from 0.212 to -0.185.

First: GTGCGGGA
Second: ATTAGTCA
The “PBM E-score” value of the first is lower: -0.0606 for the first, 0.0896 for the second.

First: ACAAGTCA
Second: ACAAGTCC
The “PBM E-score” value of the first is lower: 0.0996 for the first, 0.363 for the second.

Going from AAAAGTCT to ACAAGTCG, the “PBM E-score” value falls from 0.269 to 0.0205.

Going from ATTAGTCG to AAAAGTCA, the “PBM E-score” value rises from 0.16 to 0.194.

Going from AAAAGTAA to ATTAGTCC, the “PBM E-score” value rises from 0.25 to 0.349.

First: AAAAGTAT
Second: AAAAGTAC
The “PBM E-score” value of the first is lower: 0.17 for the first, 0.366 for the second.

Going from AAAAGTCC to ACCTCAGA, the “PBM E-score” value falls from 0.467 to -0.147.

Going from CGGCTTAC to AAGGCCAA, the “PBM E-score” value falls from 0.051 to -0.2.

Compared with TGGCGAAA, ACTGAAGA is higher in “PBM E-score” value: -0.095 for the first, 0.147 for the second.

Compared with AAGGCTAG, CACCCAAC is lower in “PBM E-score” value: 0.0752 for the first, -0.201 for the second.

Going from GAGGCGCC to CTAAGTCC, the “PBM E-score” value rises from -0.178 to -0.0602.

Compared with ATAAGTCG, ATAAGTCC is higher in “PBM E-score” value: 0.0746 for the first, 0.422 for the second.

First: ACAGTCAG
Second: CATTTGCA
The “PBM E-score” value of the first is lower: 0.0633 for the first, 0.0736 for the second.

Going from CATTTGTC to GATTTGCA, the “PBM E-score” value falls from 0.485 to 0.0983.

Going from AATTTGTA to CATTTGTA, the “PBM E-score” value rises from 0.28 to 0.36.

Compared with CATTTGGC, CATTTGCC is lower in “PBM E-score” value: 0.0384 for the first, -0.00883 for the second.

Compared with GGTTTGTA, GATTTGTA is higher in “PBM E-score” value: 0.0228 for the first, 0.31 for the second.

Going from GCAACCGC to AATCCAAG, the “PBM E-score” value falls from 0.0753 to 0.0229.

Going from AGCCCGCG to CAACCATC, the “PBM E-score” value rises from -0.185 to -0.177.

First: CTGAACTC
Second: GAGGGACC
The “PBM E-score” value of the first is higher: -0.0622 for the first, -0.268 for the second.

Compared with CAGGGACC, CAGGGACG is higher in “PBM E-score” value: -0.273 for the first, 0.165 for the second.

Going from GAGGGACA to CAGGGACA, the “PBM E-score” value rises from 0.447 to 0.47.

Going from AAGGGACC to GAGGGAGA, the “PBM E-score” value falls from -0.0619 to -0.218.

Compared with AAGGGACT, TAGGGAGA is lower in “PBM E-score” value: 0.0205 for the first, -0.215 for the second.

First: AAGGGACA
Second: TAGGGAAA
The “PBM E-score” value of the first is higher: 0.44 for the first, -0.0483 for the second.

First: TAGGGACA
Second: ACTAGCGA
The “PBM E-score” value of the first is higher: 0.484 for the first, 0.0418 for the second.

Compared with AGCATGCG, GAGTCTCA is higher in “PBM E-score” value: -0.0235 for the first, 0.00041 for the second.

Going from CGATAACC to GAAATGGA, the “PBM E-score” value falls from 0.0193 to -0.0913.

First: GAAATGAC
Second: CCGATTTA
The “PBM E-score” value of the first is higher: 0.216 for the first, 0.109 for the second.

Compared with GAGCCCTC, CCCTAGTA is higher in “PBM E-score” value: -0.318 for the first, -0.0771 for the second.

Going from CAAGCGTA to CCTTTTAC, the “PBM E-score” value rises from -0.0459 to 0.0837.

First: CTGGGGCC
Second: ACGACAAT
The “PBM E-score” value of the first is lower: -0.384 for the first, 0.24 for the second.

First: AGGACTAC
Second: AGGACGAT
The “PBM E-score” value of the first is lower: -0.122 for the first, -0.0393 for the second.

Compared with AGGACAAG, AGGACTAG is lower in “PBM E-score” value: 0.472 for the first, 0.273 for the second.

First: AGGACCAC
Second: AGGACCAG
The “PBM E-score” value of the first is higher: -0.124 for the first, -0.141 for the second.

Compared with AGGACAAC, AGGACAAT is higher in “PBM E-score” value: 0.436 for the first, 0.483 for the second.

Compared with ATTCGAAA, AATCTGGT is lower in “PBM E-score” value: 0.0661 for the first, 0.0578 for the second.

Compared with ATAGGTAC, GCTTTCGA is lower in “PBM E-score” value: 0.199 for the first, -0.175 for the second.

First: ATGCCTGC
Second: ACGGTTAA
The “PBM E-score” value of the first is lower: -0.145 for the first, -0.117 for the second.

First: CCTCGTTC
Second: AGAAAACA
The “PBM E-score” value of the first is lower: -0.202 for the first, 0.108 for the second.

Compared with AAGGACTA, CAGGACAG is higher in “PBM E-score” value: -0.00885 for the first, 0.259 for the second.

Going from AAGGACTT to AAGGACGA, the “PBM E-score” value falls from 0.347 to 0.0414.
